{
  "source": "PubChem BioAssay (NCATS)",
  "note": "Results filed as inconclusive are left out. Where a call stands in place of a potency, no number is given. Calls of active or inactive are those of the source. The call rests on the fitted dose curve; tested in HEK293 reporter line. Potency means the concentration at half of the fitted maximal effect.",
  "data": [
    {"assay": "qHTS for Inhibitors of the Functional Ribonucleoprotein Complex (vRNP) of Lassa (LASV) Arenavirus: LASV Primary Screen - GLuc reporter signal (AID 1347082); further: nearly all actives have a fitted effect of over 60% in size", "conditions": "LASV minigenome vRNP, Gaussia luciferase reporter; series mostly up to 57.5 µM", "values": [
      {"smiles": "C[C@H]1CCC[C@@H](O)CCC/C=C/c2cc(O)cc(O)c2C(=O)O1", "Potency": "inactive"},
      {"smiles": "COC(=O)c1ccc2c(c1)C(NC(C)=O)CCc1cc(OC)c(OC)c(OC)c1-2", "note": "(stereo not given)", "Potency": "inactive"},
      {"smiles": "CC(=O)O[C@@]12CO[C@@H]1C[C@@H](O)[C@@]1(C)C(=O)[C@H](O)C3=C(C)[C@@H](OC(=O)[C@H](O)[C@@H](NC(=O)c4ccccc4)c4ccccc4)C[C@@](O)([C@@H](OC(=O)c4ccccc4)C12)C3(C)C", "note": "(stereo not given in full)", "Potency": "inactive"},
      {"smiles": "COc1cc2c(ccc3c4cc(OC)c(OC)cc4c[n+](C)c23)cc1O", "Potency": "inactive"},
      {"smiles": "CNC(=O)Nc1ccc(Cl)c(Cl)c1", "Potency": "inactive"},
      {"smiles": "COc1ccnc2[nH]cc(C(=O)C(=O)N3CCN(C(=O)c4ccccc4)C[C@@H]3C)c12", "Potency": "inactive"},
      {"smiles": "C[C@H]([C@@H](O)[C@@H](O)[C@@H](C)C(C)(C)C)[C@H]1CC[C@H]2C3CC[C@H]4C[C@H](OS(=O)(=O)O)[C@@H](OS(=O)(=O)O)C[C@]4(C)[C@H]3CC[C@]12C", "note": "(stereo not given in full)", "Potency": "inactive"},
      {"smiles": "O=C(/C=C/c1ccc(O)c(O)c1)c1ccc(O[C@@H]2O[C@H](CO)[C@@H](O)[C@H](O)[C@H]2O)c(O)c1O", "Potency": "inactive"},
      {"smiles": "Cc1cnn(C)c1C(=O)Nc1cc(Nc2ccc3c(C=Cc4ccccn4)n[nH]c3c2)ccc1F", "Potency": "21.7 µM (active)"},
      {"smiles": "CC(=O)O[C@H]1C(=O)[C@@]2(C)C([C@H](OC(=O)c3ccccc3)[C@]3(O)C[C@H](O)C(C)=C1C3(C)C)[C@]1(OC(C)=O)CO[C@@H]1C[C@H]2O", "note": "(stereo not given in full)", "Potency": "inactive"}
    ]},
    {"assay": "qHTS for Inhibitors of the Functional Ribonucleoprotein Complex (vRNP) of Lassa (LASV) Arenavirus: Viability assay - alamar blue signal for LASV Primary Screen (AID 1347083); further: nearly all actives have a fitted effect of over 80% in size", "conditions": "cell viability, alamar blue fluorescence (LASV minigenome counter-screen); series mostly up to 57.5 µM", "values": [
      {"smiles": "COC(/C(C)=C/C=C/C(C)=C/c1coc(C)n1)C(C)C1CC(O)C2(C)OC2C=CC(C)C2CC(CC(=O)O2)CC2OC2C(=O)O1", "note": "(stereo not given)", "Potency": "inactive"},
      {"smiles": "CC(C)c1c(C(=O)Nc2ccccc2)c(-c2ccccc2)c(-c2ccc(F)cc2)n1CC[C@H](O)C[C@@H](O)CC(=O)O", "Potency": "inactive"},
      {"smiles": "COc1ccc(C2CC(=O)c3c(O)cc(O)cc3O2)cc1O", "note": "(stereo not given)", "Potency": "inactive"},
      {"smiles": "O=c1ccn([C@@H]2O[C@H](COP(=O)(O)O)[C@@H](O)[C@H]2O)c(=O)[nH]1", "Potency": "inactive"},
      {"smiles": "CCCn1c(=O)c2[nH]c(-c3cnn(Cc4cccc(C(F)(F)F)c4)c3)nc2n(CC)c1=O", "Potency": "inactive"},
      {"smiles": "COc1ccc([C@@H]2CC(=O)c3c(O)cc(O[C@@H]4O[C@H](CO)[C@@H](O)[C@H](O)[C@H]4OC4O[C@@H](C)[C@H](O)[C@@H](O)[C@H]4O)cc3O2)cc1O", "note": "(stereo not given in full)", "Potency": "inactive"},
      {"smiles": "CC(=O)O[C@@]12CO[C@@H]1C[C@H](OC1OCC(O)C(O)C1O)[C@@]1(C)C(=O)[C@H](O)C3=C(C)[C@@H](OC(=O)[C@H](O)[C@@H](NC(=O)c4ccccc4)c4ccccc4)C[C@@](O)([C@@H](OC(=O)c4ccccc4)C12)C3(C)C", "note": "(stereo not given in full)", "Potency": "20 µM (active)"},
      {"smiles": "CC(=O)c1ccc[nH]1", "Potency": "inactive"},
      {"smiles": "CON=C(C(=O)N[C@@H]1C(=O)N2C(C(=O)O)=C(CSC(=O)c3ccco3)CS[C@H]12)c1csc(N)n1", "Potency": "inactive"},
      {"smiles": "CC(=O)O[C@@H]1CC[C@@]2(C)[C@H](C1)[C@H](OC(C)=O)C[C@@H]1[C@@H]2C[C@H]2[C@@H]3CN4C[C@H](C)CC[C@H]4[C@H](C)[C@H]3CC[C@@]12O", "Potency": "inactive"},
      {"smiles": "COc1cc(/C=C/C(=O)c2ccc(O)cc2O)ccc1O", "Potency": "inactive"},
      {"smiles": "Oc1ccc(C2CCN(c3ccnc4ccccc34)CC2)cc1O", "Potency": "6.85 µM (active)"},
      {"smiles": "CO[C@H]1O[C@@H]2O[C@@]3(C)CC[C@@H]4[C@@H](C)CC[C@@H]([C@H]1C)[C@@]24OO3", "Potency": "inactive"},
      {"smiles": "COc1ccc(-c2cc(=O)c3c(O)cc(O)c(-c4cc(-c5cc(=O)c6c(O)cc(OC)cc6o5)ccc4OC)c3o2)cc1", "Potency": "inactive"},
      {"smiles": "COC(=O)c1ccc2c(c1)C(NC(C)=O)CCc1cc(OC)c(OC)c(OC)c1-2", "note": "(stereo not given)", "Potency": "inactive"},
      {"smiles": "CNC(=O)Nc1ccc(Cl)c(Cl)c1", "Potency": "inactive"},
      {"smiles": "COc1ccnc2[nH]cc(C(=O)C(=O)N3CCN(C(=O)c4ccccc4)C[C@@H]3C)c12", "Potency": "inactive"},
      {"smiles": "C[C@H]([C@@H](O)[C@@H](O)[C@@H](C)C(C)(C)C)[C@H]1CC[C@H]2C3CC[C@H]4C[C@H](OS(=O)(=O)O)[C@@H](OS(=O)(=O)O)C[C@]4(C)[C@H]3CC[C@]12C", "note": "(stereo not given in full)", "Potency": "inactive"},
      {"smiles": "O=C(/C=C/c1ccc(O)c(O)c1)c1ccc(O[C@@H]2O[C@H](CO)[C@@H](O)[C@H](O)[C@H]2O)c(O)c1O", "Potency": "inactive"},
      {"smiles": "Cc1cnn(C)c1C(=O)Nc1cc(Nc2ccc3c(C=Cc4ccccn4)n[nH]c3c2)ccc1F", "Potency": "19.3 µM (active)"}
    ]}
  ]
}
